Here are results for 35 compounds from PubChem BioAssay AID602179 (National Center for Advancing Translational Sciences (NCATS), 2012).

The whole screen tested about 390,000 compounds, of which about 360 (0.092%) were called active. Calls come from the whole dose curve; as a rule, active = well fitted inhibition curve with a large enough effect; inconclusive = small, poorly fitted or top-dose-only effect; inactive = no such curve, though single readings can be large or run the other way. Shown is part of a subset that was picked to be rich in actives. Where a call stands in place of a potency, no number is given.
Potency is the fitted concentration of half-maximal effect.

Sequence of Isocitrate dehydrogenase [NADP] cytoplasmic (Homo sapiens) (O75874 whole entry R132H, stated change not applied): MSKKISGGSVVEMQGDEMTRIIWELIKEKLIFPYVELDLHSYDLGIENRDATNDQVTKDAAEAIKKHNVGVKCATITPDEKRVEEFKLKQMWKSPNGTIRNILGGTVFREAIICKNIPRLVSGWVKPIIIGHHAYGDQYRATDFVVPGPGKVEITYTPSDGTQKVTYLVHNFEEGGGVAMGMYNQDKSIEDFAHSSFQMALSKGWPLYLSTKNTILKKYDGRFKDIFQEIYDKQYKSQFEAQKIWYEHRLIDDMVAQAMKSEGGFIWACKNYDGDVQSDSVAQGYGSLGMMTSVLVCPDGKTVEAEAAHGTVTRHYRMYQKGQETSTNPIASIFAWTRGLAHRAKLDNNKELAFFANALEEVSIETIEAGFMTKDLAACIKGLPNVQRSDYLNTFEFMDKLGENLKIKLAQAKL

The test deals with Isocitrate dehydrogenase [NADP] cytoplasmic (Homo sapiens) (UniProt O75874). The experiment in a line: qHTS for Inhibitors of mutant isocitrate dehydrogenase 1 (IDH1): qHTS. Note: nearly all actives have a fitted effect of over 65% in size. As to conditions: IDH1-R132H enzyme, NADPH consumption, diaphorase/resazurin fluorescence; series mostly up to 76.6 µM. The method, boiled down:
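IDH1-R132H (0.5 ug/mL dispensed) in pH 7.5 Tris buffer was preincubated 30 min with compound, then given a substrate mix of 0.016 mM NADPH and 2 mM alpha-KG for 80 min at room temperature; remaining NADPH was read by diaphorase/resazurin fluorescence.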
Background: qHTS replaces the single test concentration by a dilution series.
As to `CCOC(=O)c1ccc(N2C(=O)c3n[nH]c(C)c3C2c2ccc(O)c(OC)c2)cc1` (stereo not given), the Potency result was “inactive”.

As to `CCN(CCCCOC(=O)c1ccc(OC)c(OC)c1)C(C)Cc1ccc(OC)cc1` (stereo not given), the Potency result is “inactive”.

For `O=C(CN1c2ccccc2S(=O)(=O)c2ccccc21)Nc1cccc(C(F)(F)F)c1`, the Potency entry is “inactive”.

For the compound `COC(=O)c1c(-c2ccsc2)oc2ccc(-c3cc(OC)c(OC)c(OC)c3)cc12`, the Potency result is “inactive”.

As for `COc1ccc(CCNC(=O)CCc2c(C)nc3c(c(C)nn3-c3ccc(C)c(C)c3)c2C)c(OC)c1OC`, the Potency entry was “inactive”.

As for `COc1ccc(CNC(=O)CSc2nc3ccccc3nc2Cc2ccccc2)cc1`, the Potency entry is “inactive”.

In the case of `CN(Cc1ccccc1)c1ccc(-c2nc(-c3ccccc3)no2)cc1[N+](=O)[O-]`, the Potency result was “inactive”.

As for `CCCN(CCC)C(=O)Cn1c(=O)n(-c2ccc(Cl)cc2)c(=O)c2c3c(sc21)CCCCC3`, the Potency entry was “inactive”.

In the case of `CCCn1c(NCc2ccccc2F)nc2ccccc21`, the Potency entry was “inactive”.

Turning to `Cc1ccc(-n2ncc3c(N4CCC(C(N)=O)CC4)ncnc32)cc1`, the Potency result is “inactive”.

For `O=C(CCc1cn(Cc2ccc(F)cc2)c2ccccc12)NC1CCCCC1`, the Potency entry is “inactive”.

As for `COc1cccc(CC(=O)OCC(=O)NCc2ccc3c(c2)OCO3)c1`, the Potency result is “inactive”.

As to `NC(=O)CSc1nc2c(oc3ccccc32)c(=O)n1Cc1ccccc1`, the Potency result is “inactive”.

Take `CCOc1ccc(Nc2oc(/C=C/c3ccc(F)cc3)nc2C#N)cc1`: the Potency entry is “inactive”.

For the compound `Cc1c(Cl)cccc1-c1ccc(CNCCCSc2nnnn2C)o1`, the Potency entry was “inactive”.

Regarding `Cc1nc2ccn(Cc3cccs3)c(=O)c2cc1C(=O)NCc1ccc(Cl)cc1`, the Potency entry is “inactive”.

Take `COc1cc2c(-c3ccc4c(c3)OCO4)c(-c3ccsc3)oc(=O)c2cc1OC`: the Potency is 10 µM (active).

Consider `CCOc1cccc(CNC(=O)c2ccc(N3CCCC3)c(NC(=O)Nc3ccccc3CC)c2)c1`, for which the Potency result is “inactive”.

Turning to `COC(=O)c1sc2ncccc2c1-n1c(C)ccc1C`, the Potency result is “inactive”.

For the compound `O=C(C1COc2ccccc2O1)N(Cc1cccnc1)c1nc2c(F)cc(F)cc2s1` (stereo not given), the Potency result is “inactive”.

As to `CCCCN(CC)CCCNC(=O)c1nn(C)c2c1CSc1ccccc1-2`, the Potency result is “inactive”.

Regarding `CCN(CCCNC(=O)Cn1ncc2c3ccccc3n(C)c2c1=O)Cc1ccccc1`, the Potency entry is “inactive”.

`Cc1cc(C)c2oc(C(=O)Nc3ccc(S(=O)(=O)N(C)c4ccccc4)cc3)cc(=O)c2c1`: the Potency entry was “inactive”.

`COc1cc(C(=O)N2CCN(c3ccc(Nc4ccc(C)cc4)nn3)CC2)cc(OC)c1OC`: the Potency result is “inactive”.

`CCC(=O)N1CCc2cc(S(=O)(=O)NCCC(=O)Nc3cccc(C)c3C)ccc21`: the Potency result was “inactive”.

In the case of `Cc1ccc(C)c(NC(=O)C2CCCN(S(=O)(=O)c3cn(C)cn3)C2)c1` (stereo not given), the Potency result was “inactive”.

With `O=C(CSc1oc(-c2ccco2)nc1S(=O)(=O)c1ccccc1)c1ccc(Cl)cc1`, the Potency entry is “inactive”.

As for `CCOc1ccc(NC(=O)C(=O)NCCc2csc3nc(-c4ccccc4F)nn23)cc1`, the Potency entry is “inactive”.

Consider `CCOc1ccc(CNC(=O)c2ccc3c(c2)nnn3C2CCCC2)cc1`, for which the Potency result was “inactive”.

Regarding `Cc1cc(C)cc(OCC(=O)Nc2nc(-c3ccc(F)cc3)ns2)c1`, the Potency result is “inactive”.

For the compound `CCOc1ccc2nc(N3CCC(C(=O)Nc4cc(C)ccc4C)CC3)sc2c1`, the Potency entry was “inactive”.

On to `COc1ccc(NC(=O)Cn2cc(C(=O)c3ccncc3)c(=O)c3cc(C)ccc32)cc1Cl`, for which the Potency entry was “inactive”.

For the compound `Cc1ccc(C(=O)N2c3ncnn3C3(CCCCC3)[C@@H]3CCCC[C@@H]32)cc1`, the Potency entry is “inactive”.

Consider `Cc1ccccc1CNC(=O)CCc1cn(Cc2ccccc2C)c2ccccc12`, for which the Potency entry was “inactive”.

With `O=C(Nc1nc2c(s1)CCCC2)c1ccccc1F`, the Potency entry was “inactive”.
